Screens deposited in PubChem BioAssay by National Center for Advancing Translational Sciences (NCATS).
BAZ2B inh = BAZ2B (human) inhibition; Potency, µM (doses to about 114 µM), without a hit: top-dose activity change, negative = inhibition, hits mostly inhibitors; AlphaScreen BAZ2B-H3K14Ac peptide displacement; hit rate 4.4% among 360,000; AID 504333; further: on the % scale 0 is the no-effect control and ±100 the full control effect; nearly all actives have a fitted effect of over 60% in size
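AlphaScreen displacement of biotin-H3(5-23)K14Ac peptide (50 nM final) from BAZ2B (50 nM final) in PBS pH 7.4, 0.01% Tween-20; complex preformed 30 min RT, then compounds (top 110 uM) 30 min RT, beads 20 min dark.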
L3MBTL1 block = inhibitors of human L3MBTL1; AlphaScreen L3MBTL1–H3K9me1 peptide binding; Q9Y468; Potency, µM (series often up to 57.1 µM), inactives show top-dose activity, negative = inhibition, usual class: inhibitors; hit rate 0.66% among 230,000; further: on the % scale 0 is the no-effect control and ±100 the full control effect; nearly all actives have a fitted effect of over 60% in size
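L3MBTL1 (50 nM) pre-complexed 30 min with biotinylated H3(1-15)K9me1 peptide (75 nM), then compounds added for 30 min at room temperature; AlphaScreen streptavidin donor/nickel chelate acceptor beads (10 ug/mL final) read after 30 min dark incubation.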
G9a block = inhibitors of human histone lysine methyltransferase G9a. hit rate 8.8% among 350,000. G9a H3K9 monomethylation, AlphaScreen, 2 h. Q96KQ7. Potency, µM (series often up to 102 µM), without a hit: at the top dose activity, negative = inhibition, usual class: inhibitors. AID 504332; further: on the % scale 0 is the no-effect control and ±100 the full control effect; nearly all actives have a fitted effect of over 75% in size
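Using a bead-based AlphaScreen, monomethylated H3K9 product from 2 h room-temperature reactions (G9a 20 nM, peptide 500 nM, SAM 20 uM) was detected with 0.5 ug/mL rabbit anti-H3K9me1 antibody.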
HP1b binding inh = HP1-beta chromodomain-methylated histone interaction inhibition; AlphaScreen HP1-beta / biotin-H3K9me3 peptide binding; Potency, µM (doses to about 114 µM), for the others: at the top dose activity change, negative = inhibition, usual class: inhibitors; hit rate 0.56% among 390,000; AID 540317; P83916; further: nearly all actives have a fitted effect of over 70% in size
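HP1-beta protein (50 nM final) preincubated 30 min at room temperature with biotinylated H3(1-18)K9me3 peptide (50 nM) in PBS pH 7.4, 0.01% Tween-20, then compound added for 30 min. AlphaScreen streptavidin donor/nickel chelate acceptor beads (10 ug/mL final), 30 min dark, luminescence read.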
JMJD2A Tudor = blocks the human JMJD2A Tudor domain. AID 504339. hit rate 4.4% among 390,000. AlphaScreen JMJD2A-Tudor / H3K4me3 peptide binding. Potency, µM (top dose mostly 114 µM), inactives show top-dose activity change, negative = inhibition, most hits filed as inhibitors; further: on the % scale 0 is the no-effect control and ±100 the full control effect; nearly all actives have a fitted effect of over 50% in size
Starred values were filed as active, the others as inactive; ? = inconclusive; . = not tested or not shown; [ ] = dose if it differs, or a comment. An excerpt weighted towards active compounds, which were near 11% of everything screened. The call rests on the fitted dose curve; in most records, active means well fitted inhibition curve with a large enough effect; inconclusive means small, poorly fitted or top-dose-only effect; inactive means no such curve, though single readings can be large or run the other way. Potency means the concentration at half of the fitted maximal effect.

SMILES | BAZ2B inh | L3MBTL1 block | G9a block | HP1b binding inh | JMJD2A Tudor
COc1ccc(-c2ccc(N(C)C)cc2)cc1[C@H]1[C@H]2C=CC[C@@H](C)[C@@H]2C(=O)N1Cc1ccccc1 | ? | . | ? | ? | 5.6µM*
O=C(Oc1ccc(O)cc1)C12CC3CC(CC(C3)C1)C2 | -20% | 4% | 40µM* | ? | 56µM*
CCOC(=O)c1ccccc1NC(=O)C1CC(=O)N(C2CCCC2)C1 (centres undefined) | . | . | . | 15%[57 µM] | -10%
COc1ccc(-c2ccc3c(c2)S(=O)(=O)c2cccc(C(=O)NC[C@@H]4CCCO4)c2C3=O)cc1OC | ? | -1% | 7%[2.33 µM] | 12% | 40µM*
CCN(Cc1ccccc1)C(=O)C1CCC(CNS(=O)(=O)c2ccc3c(c2)CCCC(=O)N3)CC1 (centres undefined) | -19% | . | -32%[59 µM] | 24% | -16%
COCCn1c(C)cc(C(=O)CSc2nc(C)c(C)c(C)n2)c1C | ? | . | 28µM* | -7% | ?
CCOC(=O)c1oc2ccc(CNC3CCCCC3)c(Cl)c2c1C | ? | 7% | 10µM* | ? | 4µM*
O=S(=O)(c1ccc2c(c1)OCCO2)N1CCN(S(=O)(=O)c2ccc(F)cc2F)CC1 | . | . | . | . | -20%
O=C(Nc1ccc2oc(-c3ccncc3)nc2c1)c1ccc2c(c1)OCO2 | ? | . | ? | 10% | ?
O=C(NN=Cc1c(O)ccc2ccccc12)c1ccc2c(c1)OCO2 | . | 3% | . | 36% | -16%
COC(=O)C1=C(N)Oc2cc(N(C)C)ccc2C1c1ccccc1OC (centres undefined) | 40µM* | ? | 32µM* | ? | 50µM*
Cc1ccc(NC(=O)CCc2nnc3n(CC(C)C)c(=O)c4ccccc4n23)cc1C | 1% | . | -1%[59 µM] | 7% | -14%
CNC(=O)Nc1ccc2snnc2c1 | 14% | . | 50µM* | 28% | -16%
CC1=NN(c2ccc(C(=O)O)cc2)C(=O)/C1=C\c1ccc(OC(=O)c2cccs2)cc1 | ? | ? | 32µM* | -8% | -6%[11.4 µM]
COC(=O)[C@H](CO)NS(=O)(=O)c1ccc(C)cc1 | . | 13% | . | 29% | -4%
CSc1oc(-c2ccccc2)nc1S(=O)(=O)c1ccc(F)cc1 | 8% | 4% | 40µM* | 58% | 14%
COc1cc(CN2CCN(Cc3ccc(SC)cc3)CC2)cc(OC)c1O | 50µM* | -11% | 7.9µM* | 25µM* | 0.89µM*
c1coc(-c2nc3cc4ccccc4cc3nc2-c2ccco2)c1 | . | . | . | 7.9µM* | 7.9µM*
COc1ccc(-c2nc(CN3CCC(C(=O)NCCCOC(C)C)CC3)c(C)o2)cc1OC | -8% | . | 8.9µM* | 27% | -19%
CCOC(=O)c1ccc(N=c2sc(C(=O)OC)cc(=O)n2Cc2ccco2)cc1 | ? | -9% | 40µM* | 3% | ?
O=C1c2ccccc2C(=O)N1c1ccccc1O | . | . | . | . | 1%
Cc1cc(Cl)c2oc(C(=O)NCCN3CCOC3=O)c(C)c2c1 | -15% | . | -4% | 31% | -10%
CCONC(=O)Nc1ccccc1[N+](=O)[O-] | 12% | 3% | 71µM* | 24% | -6%
CCc1ccccc1N(C)S(=O)(=O)c1ccc2[nH]cc(C(=O)O)c(=O)c2c1 | ? | -5% | 45µM* | 31% | -18%
COc1cccc(C(=O)CSc2nnc(CNS(=O)(=O)c3ccc(C)cc3)n2C)c1 | -3% | . | 3.2µM* | ? | 20µM*
SMILES | BAZ2B inh | L3MBTL1 block | G9a block | HP1b binding inh | JMJD2A Tudor
Cc1cc2c(c(C)c1Cl)C(c1ccc3c(c1)OCO3)CC(O)(c1ccccc1)O2 (centres undefined) | . | . | . | 18% | -35%
IC(I)I | . | . | 14µM* | . | .
COc1ccccc1NC(=O)c1cc2ccccc2o/c1=N\O | 79µM* | 4% | 14µM* | -7% | ?
Cc1ccc(C(=O)C[n+]2cc(Br)cc(Br)c2)cc1[N+](=O)[O-] | ? | -11% | 50µM* | 3% | ?
Cc1cc(C(=O)CCC(=O)N2CCN(c3ccccc3O)CC2)c(C)s1 | -4% | -1% | -12%[12.7 µM] | 19% | -24%
O=[N+]([O-])c1c(Nc2cccc(O)c2)cc(Cl)c2nonc12 | ? | -15% | 45µM* | -15% | ?
Cc1cccc(N2CCN(C(=O)c3cc4c(=O)[nH]c5ccc(C)cc5c4s3)CC2C)c1 (centres undefined) | ? | . | ? | 0% | -33%
CCOC(=O)C1(Cc2ccccc2)CCN(Cc2cc(OC)c3c(c2)OCO3)CC1 | -7% | -10% | 10%[0.501 µM] | 22% | -24%
COc1ccccc1NC(=O)C1=C(C)Nc2nc(SCc3ccccc3)nn2C1c1cccnc1 (centres undefined) | 79µM* | . | 1%[59 µM] | 15% | -19%
CCc1ccc(Nc2n[n+](-c3ccccc3)c(/C=C/c3ccccc3)s2)cc1 | 28µM* | -9% | 40µM* | . | .
CCOC(=O)C1CCC(CN(Cc2ccc(OC)cc2)S(=O)(=O)c2ccc(F)c(C(=O)Nc3cc(Cl)ccc3OC)c2)CC1 (centres undefined) | -16% | . | 1%[59 µM] | 30% | -32%
CCC(=O)N1CCc2cc(Br)cc(S(=O)(=O)N(CC)Cc3ccccc3)c21 | -3% | . | ? | 31% | 6%
Cc1ccc(S(=O)(=O)NCc2n[nH]c(=S)n2C)cc1 | 6% | 6% | 32µM* | 23% | 7.9µM*
Cc1cc(S(=O)(=O)N2CCCC(N3CCOCC3)C2)c(C)cc1Cl (centres undefined) | -32% | -7% | 45µM* | -20% | -17%
COc1ccc(OC)c(C(=O)CSc2nc3ncccc3[nH]2)c1 | -33% | 0% | 50µM* | 10% | 4%[57.1 µM]
CCCn1c(SCC(=O)NC2CCCCC2)nnc1-c1ccccn1 | ? | -3% | -3% | 43% | 10%
CCOC(=O)C1=C(C)N(c2ccc(C)c(C)c2)C(=O)/C1=C\c1ccco1 | 32µM* | -7% | 35µM* | -51% | 32µM*
CCCN(CCC)c1nn2c(=O)c(C(=O)NCc3cc(Br)ccc3OC)cnc2s1 | -12% | . | 9%[59 µM] | -20% | -19%
CCCCNC(=O)CCCn1c(=S)[nH]c2cc3c(cc2c1=O)OCO3 | 9% | -2% | -22%[59 µM] | 41% | -15%
Cc1ccc(CN2CCNC(=O)C2CC(=O)N(C)CCc2ccccc2)cc1 (centres undefined) | -1% | 0% | -1% | 33% | -8%
O=C(NCc1cccs1)c1ccc(CSc2nc3ccncc3n2Cc2cccc(F)c2)cc1 | -4% | . | ? | 34% | -21%
Cc1ccc(NC(=S)N(C)C)cc1C | -6% | 6% | . | 1% | -12%
Cc1cc(-c2ccc(C)c(S(=O)(=O)NC3CCCCC3)c2)on1 | 6% | . | 6%[59 µM] | 19% | -9%
COc1ccc(N2CCN(C(=O)c3ccc4c(c3)CCN4S(=O)(=O)c3ccccc3)CC2)cc1 | 20µM* | . | 28µM* | 32% | ?
